Results: PubChem BioAssay (NCI)
About 83,000 compounds went through this panel and 20% of them were active in at least one assay; those are over-represented in the sample as a whole.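 For each line, cells grew in 96-well plates with the test compound present at a single concentration for 48 hours.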 Unmarked numbers belong to inactive results. Active and inactive are the calls of the source. The calls were made as follows: active = growth percent below 10; inactive = the rest.

What was measured:
Test in all cases: NCI-60 one-dose screen, 48 h (100 = growth as untreated, 0 = no growth, -100 = all killed)
Settings in all cases: 10 µM unless noted
NCI-H23 lung = system: NCI-H23 lung
NCI-H226 lung = system: NCI-H226 lung
NCI-H322M lung = system: NCI-H322M lung
HOP-62 NSCLC = system: HOP-62 NSCLC
NCI-H460 lung = system: NCI-H460 lung
HOP-92 NSCLC = system: HOP-92 NSCLC
NCI-H522 lung = system: NCI-H522 lung
A549/ATCC NSCLC = system: A549/ATCC NSCLC
786-0 renal = system: 786-0 renal
COLO 205 colon = system: COLO 205 colon
DU-145 prostate = system: DU-145 prostate
K-562 leukemia = system: K-562 leukemia
MALME-3M melanoma = system: MALME-3M melanoma
RXF 393 renal = system: RXF 393 renal
SF-268 CNS = system: SF-268 CNS
SF-295 CNS = system: SF-295 CNS
SF-539 CNS = system: SF-539 CNS
UACC-257 melanoma = system: UACC-257 melanoma
M14 melanoma = system: M14 melanoma
MDA-MB-231 breast = system: MDA-MB-231 breast

Row | Structure (SMILES) | growth (NCI-H23 lung) | growth (NCI-H226 lung) | growth (NCI-H322M lung) | growth (HOP-62 NSCLC) | growth (NCI-H460 lung) | growth (HOP-92 NSCLC) | growth (NCI-H522 lung) | growth (A549/ATCC NSCLC) | growth (786-0 renal) | growth (COLO 205 colon) | growth (DU-145 prostate) | growth (K-562 leukemia) | growth (MALME-3M melanoma) | growth (RXF 393 renal) | growth (SF-268 CNS) | growth (SF-295 CNS) | growth (SF-539 CNS) | growth (UACC-257 melanoma) | growth (M14 melanoma) | growth (MDA-MB-231 breast)
1 | N#CC1=C(N)Oc2c(sc3c(Br)cccc23)C1c1ccc(Br)cc1 (centres undefined) | 20.4% | 57.1% | 42.3% | 22% | 6.62% (active) | 34.7% | -7.13% (active) | 25.5% | 17.1% | -49.5% (active) | 8.77% (active) | 8.24% (active) | 60% | -2.19% (active) | 33.9% | 0.128% (active) | -14.2% (active) | 41.4% | -0.594% (active) | –
2 | COc1ccc(-c2nnc(COc3ccc(Cl)cc3Cl)o2)cc1OC | 56.3% | 32.8% | 16.8% | -1.03% (active) | -4.77% (active) | -32.4% (active) | 19.4% | 9.7% (active) | -70.8% (active) | 58.5% | 22.6% | 65.1% | -1.79% (active) | -56.7% (active) | 45.7% | 23.5% | 83.6% | 37.7% | – | –
3 | COC(=O)C(Cc1ccccc1)NC(=O)NC(=O)NC(=O)CI (centres undefined) | 63.2% | 82.9% | 108% | 102% | 92.3% | -26% (active) | -82.1% (active) | 99.8% | -3.88% (active) | 25.4% | 91.2% | -18.8% (active) | -71% (active) | 63.9% | 71.8% | 103% | 87.7% | 103% | 35.2% | –
4 | COc1ccc(-c2nn(C(=O)c3cc(OC)c(OC)c(OC)c3)c3cc(N)ccc23)cc1 | 34.1% | 28.9% | 53.4% | 30.1% | 9.14% (active) | 50.1% | -12.6% (active) | 18.1% | 6.94% (active) | -60.3% (active) | 10.1% | 8.96% (active) | 68.2% | 14.6% | 27.4% | 7.45% (active) | -24% (active) | 86.4% | 24.4% | 29.9%
5 | CN1C(=O)CNC(=O)[C@H](NC(=O)c2nc3ccccc3cc2O)CSSC[C@H]1C(=O)NCCCc1nc2ccccc2cc1O | 67.2% | 85.8% | 70.6% | 81.8% | 13.4% | 120% | 60.4% | 48.3% | 113% | -9.63% (active) | 42.3% | 18.4% | 110% | 102% | 49.5% | 91.9% | 82% | 83.9% | 14.3% | –
6 | Cc1nc2ccccc2n1-c1ncnc2c1CC(C)c1ccccc1N2C (centres undefined) | 85.6% | 89.7% | 97.8% | 68.4% | 102% | 51.4% | 72.5% | 70.8% | 92% | 88% | 96.2% | 31.2% | 105% | 102% | 94.2% | 77.9% | 93.9% | 91.5% | 71.3% | –
7 | O=C(O)c1cn(C2CC2)c2cc(N3CCN(C(=O)Nc4nc(-c5ccc(Cl)cc5)cs4)CC3)c(F)cc2c1=O | 8.09% (active) | 19.7% | 4.8% (active) | 20.5% | 8.14% (active) | -22.2% (active) | -6.18% (active) | 6.96% (active) | 22.6% | 6.21% (active) | 11.4% | 8.49% (active) | -20.2% (active) | 41.6% | 20.6% | -3.25% (active) | 14.7% | -12.5% (active) | 18.2% | –
8 | COc1ccc(-c2nc(NCCO)[nH]c(=O)c2C#N)cc1 | 95.1% | 99.9% | 95.8% | 86.3% | 112% | 98.5% | 88.5% | 98.5% | 101% | 101% | 101% | 97.1% | 101% | 117% | 99.2% | 97.1% | 104% | 112% | 99.9% | –
9 | CSc1ccc2c(c1)c(CCN)c(C)n2Cc1ccc(Cl)c(Cl)c1 | -89.7% (active) | -59.8% (active) | -83% (active) | -78.2% (active) | -70.6% (active) | -91.6% (active) | -76.5% (active) | -77.9% (active) | -76.1% (active) | -75.8% (active) | -89.4% (active) | -66.1% (active) | -75.4% (active) | -82.5% (active) | -71.1% (active) | -90.9% (active) | -82.8% (active) | -73.3% (active) | -85% (active) | –
10 | CN1C(=O)CNC(=O)[C@H](NC(=O)c2nc3ccccc3cc2O)CSSC[C@H]1C(=O)NCCc1nc2ccccc2cc1O | 64.1% | 83.8% | 62.9% | 82.1% | 8.06% (active) | 128% | 42.9% | 38.8% | 112% | 1.34% (active) | 38.6% | 5.35% (active) | 110% | 100% | 46.4% | 68.3% | 94.2% | 79.2% | 6.87% (active) | –
11 | COC1=C(C)C(=O)c2c(c(CCCl)c3n2CCC3O)C1=O (centres undefined) | -16.8% (active) | -30.8% (active) | -4.2% (active) | -11.2% (active) | 4.7% (active) | 103% | -46.1% (active) | 4.42% (active) | -21% (active) | -59.2% (active) | 1.19% (active) | 22% | -55.7% (active) | -53.7% (active) | 9.6% (active) | -12% (active) | -28.8% (active) | -44.8% (active) | – | –
12 | COc1ccc(C2C(N)=NNC2c2cccc(O)c2)cc1 (centres undefined) | 90.2% | 84% | 90.6% | 90.2% | 115% | 88.3% | 89.2% | 99.8% | 108% | 125% | 125% | 89% | 88.5% | 97.2% | 99.4% | 92.1% | 95.4% | 107% | 104% | 104%
13 | CN1CCN(c2ccc(-c3ccc4ncc(C#N)c(Nc5ccc(F)c(Cl)c5)c4c3)cn2)CC1 | 79% | 84.2% | 16.8% | 68.7% | – | 57.9% | 39.1% | 51.3% | 52.9% | 57.1% | 27.5% | 17.3% | 27.9% | 27.3% | 47.7% | 71.5% | 60.2% | 34% | – | 77.2%
14 | O=c1c2cc(F)ccc2sc2c(N3CCNCC3)nc3ccccc3c12 | 68.8% | 88% | 60.3% | 61.4% | -76.4% (active) | 36.8% | 39.3% | 34.4% | 65.7% | -49.6% (active) | -31.5% (active) | -38.2% (active) | 84.8% | 58.1% | 55.1% | 92.1% | 29.8% | 92.1% | -52.7% (active) | -29.1% (active)
15 | CC(=O)Oc1ccccc1C(=O)N=C1[Se]CCCN1C(=O)c1ccccc1OC(C)=O | 6.41% (active) | -19.1% (active) | -5.61% (active) | 17.7% | – | -10.3% (active) | 73.3% | 77.9% | 95.9% | 114% | 15.8% | 32.1% | -27.1% (active) | 6.8% (active) | -14.1% (active) | 17.5% | -42.5% (active) | 57.4% | -10.4% (active) | -57.6% (active)
16 | Cn1cc(-c2cc3ncnc(Nc4ccc(CC(=O)Nc5cc(C(C)(C)C)on5)cc4)c3s2)cn1 | 50.2% | 26% | 32.9% | 58.1% | – | 35.8% | 36.3% | 21.6% | 36% | 24.7% | 29.9% | 11.1% | 43.4% | 19.3% | 31.6% | 49.9% | 15.7% | 59.3% | 21.1% | 34.4%
